Laboratory results taken from PubChem BioAssay (NCATS).
Inconclusive results are not listed. A call without a number means that no potency is given here. Calls of active or inactive are those of the source. Calls follow the shape of the dose curve; as a rule, active = well fitted curve in the direction sought with a large enough effect; inconclusive = small, poorly fitted or top-dose-only effect, or another doubt; inactive = no such curve, though single readings can be large; an effect the other way counts as inactive or inconclusive.

Experiments:
MCC-26 = experiment: qHTS assay to identify novel small-molecules to repurpose for Merkel cell carcinoma treatment (AID 1296009); conditions: MCC and control cell lines, CellTiter-Glo viability, 72 h; series mostly up to 46 µM; also: nearly all actives have a fitted effect of over 60% in size; also: potency is read from the fitted curve at half-maximal effect
Outline: (§1)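 72 hr, 37 degree celsius; NPC 8-pt / MIPE 11-pt dose response; compound pinned in DMSO; CellTiter-Glo, 10 min RT, luminescence; normalized to no-cell and DMSO controls.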

MKL-1 = experiment: as above; conditions: MCC and control cell lines, CellTiter-Glo viability, 72 h; series mostly up to 46 µM
Outline: as §1

WaGa = experiment: as above; conditions: MCC and control cell lines, CellTiter-Glo viability, 72 h; series mostly up to 46 µM
Outline: as §1

MKL-2 = experiment: as above; conditions: MCC and control cell lines, CellTiter-Glo viability, 72 h; series mostly up to 46 µM
Outline: as §1

CASKI = experiment: Primary qHTS to identify gynecologic anti-cancer compounds using libraries of approved drugs and bioactive compounds (AID 1345084); conditions: Gynecologic cancer cell panel viability, ATPlite luminescence, 48 h; series mostly up to 57.5 µM; also: nearly all actives have a fitted effect of over 55% in size
Outline: (§2)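 Five-concentration response, 48 h; readout is ATP-driven luciferase luminescence.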

Es-2 = experiment: as above; conditions: Gynecologic cancer cell panel viability, ATPlite luminescence, 48 h; series mostly up to 57.5 µM
Outline: as §2

UISO = experiment: qHTS assay to identify novel small-molecules to repurpose for Merkel cell carcinoma treatment (AID 1296009); conditions: MCC and control cell lines, CellTiter-Glo viability, 72 h; series mostly up to 46 µM; also: nearly all actives have a fitted effect of over 60% in size; also: potency is read from the fitted curve at half-maximal effect
Outline: as §1

NIH3T3 = experiment: as above; conditions: MCC and control cell lines, CellTiter-Glo viability, 72 h; at 44.8 µM (top of the series) unless noted
Outline: as §1

Question: For `COc1cc2ncnc(Nc3cccc(Br)c3)c2cc1OC`, which Potency (MCC-26) is on record?
Answer: inactive

Question: What about the Potency (MKL-1) of the same compound?
Answer: inactive

Question: And the Potency (WaGa)?
Answer: inactive

Question: `CC1=C(C(=O)Nc2cc3cn[nH]c3cc2F)C(c2ccc(Cl)cc2F)N=C(c2ccnc(Cl)c2)N1` (stereo not drawn) was tested. Which Potency (MCC-26) did it give?
Answer: inactive

Question: What about the Potency (MKL-2) of the same compound?
Answer: 20900 nM (active)

Question: And the Potency (WaGa)?
Answer: 10500 nM (active)

Question: What about the Potency (CASKI) of the same compound?
Answer: inactive

Question: And the Potency (Es-2)?
Answer: inactive

Question: How did the Potency (MCC-26) turn out when `O=C1CSC(=O)N1C(CCc1ccncc1)COc1ccc(-c2cccc([N+](=O)[O-])c2)cc1` (stereo not drawn) was run?
Answer: inactive

Question: What about the Potency (MKL-2) of the same compound?
Answer: 18700 nM (active)

Question: What about the Potency (UISO) of the same compound?
Answer: 13200 nM (active)

Question: And the Potency (WaGa)?
Answer: 16600 nM (active)

Question: What does the source list for `N#CC(=Cc1ccc(O)c(O)c1)C(=O)NCc1ccccc1`?
Answer: Potency (MCC-26): inactive; Potency (MKL-2): inactive

Question: How did the Potency (MCC-26) turn out when `CC(N[C@H]1CCCC[C@H]1NC(=O)c1ccc(Cl)cc1)c1cccc2ccccc12` (stereo partly drawn) was run?
Answer: inactive

Question: And the Potency (MKL-2)?
Answer: 418 nM (active)

Question: And the Potency (UISO)?
Answer: inactive

Question: Which Potency (MCC-26) does the source give for `CC(C)NC[C@@H](C(=O)N1CCN(c2ncnc3c2[C@H](C)C[C@H]3O)CC1)c1ccc(Cl)cc1` here?
Answer: inactive

Question: What about the Potency (MKL-2) of the same compound?
Answer: 1660 nM (active)

Question: What about the Potency (WaGa) of the same compound?
Answer: 2090 nM (active)

Question: With `C[C@@H]1C(=O)O[C@H]2CC34[C@H]5C[C@@H](C(C)(C)C)C36[C@H](OC(=O)[C@@H]6O)O[C@@]4(C(=O)O5)[C@]21O` (stereo partly drawn) as the compound, how does the Potency (MCC-26) read?
Answer: inactive

Question: What about the outcome (NIH3T3) of the same compound?
Answer: inactive

Question: What about the Potency (UISO) of the same compound?
Answer: inactive

Question: Which results are given for `COc1ccc(S(=O)(=O)Nc2cc(-c3c(O)ccc4ccccc34)c(O)c3ccccc23)cc1`?
Answer: Potency (MCC-26): inactive; Potency (MKL-2): 26400 nM (active); outcome (NIH3T3): inactive; Potency (UISO): 166 nM (active)

Question: `Cn1cc(CNCC2CCN(c3ncc(C(=O)NO)cn3)CC2)c2ccccc21` was tested. Which Potency (MCC-26) did it give?
Answer: 590 nM (active)

Question: And the Potency (MKL-2)?
Answer: 33.2 nM (active)

Question: What about the Potency (UISO) of the same compound?
Answer: 264 nM (active)

Question: What about the Potency (WaGa) of the same compound?
Answer: 29.6 nM (active)

Question: `CC(C=CC1=C(C)CCCC1(C)C)=CC=CC(C)=CC(=O)Nc1ccc(O)cc1` was tested. Which Potency (MCC-26) did it give?
Answer: inactive

Question: And the Potency (MKL-2)?
Answer: 30300 nM (active)

Question: `O=C(NNC(=O)c1ccc(CNS(=O)(=O)c2ccc(F)c(Cl)c2)cc1)c1ccccc1` was tested. Which Potency (MKL-1) did it give?
Answer: inactive

Question: And the Potency (MKL-2)?
Answer: inactive

Question: And the outcome (NIH3T3)?
Answer: inactive

Question: And the Potency (UISO)?
Answer: inactive

Question: And the Potency (WaGa)?
Answer: inactive

Question: For `C=CC(=O)N1CCc2ccc(-n3c(=O)ccc4cnc5ccc(-c6cnn(C)c6)cc5c43)cc21`, which Potency (MKL-1) is on record?
Answer: 1870 nM (active)

Question: And the Potency (MKL-2)?
Answer: 1870 nM (active)

Question: And the Potency (UISO)?
Answer: 6620 nM (active)

Question: What does the source list for `CON=C(C(=O)N[C@@H]1C(=O)N2C(C(=O)O)=C(Cn3ccc(=N)n3CCO)CS[C@H]12)c1csc(N)n1`?
Answer: Potency (MKL-1): inactive; Potency (MKL-2): inactive; Potency (UISO): inactive; Potency (WaGa): inactive

Question: How did the Potency (MCC-26) turn out when `NS(=O)(=O)OC[C@@H]1C[C@@H](n2ccc3c(N[C@H]4CCc5ccccc54)ncnc32)C[C@H]1O` was run?
Answer: 2090 nM (active)

Question: What about the Potency (UISO) of the same compound?
Answer: 1180 nM (active)

Question: And the Potency (WaGa)?
Answer: 1480 nM (active)

Question: With `CC[C@H]1OC(=O)[C@H](C)[C@@H](O[C@H]2C[C@@](C)(OC)[C@@H](O)[C@H](C)O2)[C@H](C)[C@@H](O[C@@H]2O[C@H](C)C[C@H](N(C)C)[C@@H]2O)[C@](C)(OC)C[C@@H](C)C(=O)[C@H](C)[C@@H](O)[C@]1(C)O` as the compound, how does the Potency (MKL-1) read?
Answer: inactive

Question: What about the Potency (MKL-2) of the same compound?
Answer: inactive

Question: And the outcome (NIH3T3)?
Answer: inactive

Question: And the Potency (UISO)?
Answer: inactive

Question: And the Potency (WaGa)?
Answer: inactive
